Results taken from PubChem BioAssay AID624300 (Southern Research Specialized Biocontainment Screening …, 2012).
In all, about 2,400 compounds went through this assay and about 360 (15%) were called active.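 The calls were made as follows: active = viability falls under 70% at one or more tested concentrations, taken as toxicity; inactive = viability stays over 70% at every dose.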 A selection follows. Entries with a potency or affinity are not part of this list.

Assay: HeLa cell cytotoxicity, dose response, cytotoxicity control for MgcRacGAP inhibitor project (AID 624300)
Details: CellTiter-Glo luminescence, 24 h; series mostly up to 100 µM

SMILES | outcome
CCOc1cc(/C=N\NC(=O)c2c(C)nc3ccccn23)ccc1O | inactive
Oc1ccc(-c2cn3c(n2)SCC3)cc1 | inactive
CCN(CC)c1ccc(NC(=O)COc2ccc(-n3cnnn3)cc2)cc1 | inactive
COc1cc(/C=C/CN2CCC(CO)(CC3CCCCO3)CC2)ccc1O (stereo not drawn) | inactive
CC(NS(=O)(=O)c1ccc(Cl)cc1)C(=O)OCC(=O)Nc1ccc(N(C)C)cc1 (stereo not drawn) | inactive
COC(=O)c1c(NC(=O)CCNCc2ccco2)sc2c1CCC2 | inactive
CCN(CC)CCCNCC(=O)Nc1ccc2c(c1)CCC2 | inactive
O=c1c2ccccc2n2c(=S)[nH]nc2n1-c1ccccc1 | inactive
CN(C)C=NC1=NN(c2cccc(C(F)(F)F)c2)CC1 | inactive
Cc1ccc(N2C(N)=C(C#N)C3(C(=O)N(C)c4ccccc43)C3=C2CC(C)(C)CC3=O)cc1Cl (stereo not drawn) | inactive
C=C1CC(C(=O)N/N=C/c2ccc(O)cc2)C1 | inactive
O=c1c2ccc(F)cc2sn1-c1ccccc1 | inactive
CC(=O)Nc1ccc2sn(-c3ccccc3)c(=O)c2c1 | inactive
COc1ccc(N2C(=O)/C(=C/N(C)C)NC2=S)cc1 | inactive
COc1cccc(-c2cc(C(=O)N3CCN(c4ccc(F)cc4)CC3)no2)c1 | inactive
NS(=O)(=O)c1ccc(CCNCC(=O)N2CCC(Cc3ccccc3)CC2)cc1 | inactive
CSC1=NN(c2ccccc2)CN(c2ccccc2)N1C | inactive
O=C(CNc1ccc(Oc2ccccc2)cc1)N1CCOCC1 | inactive
COCC(C)NCc1ccccc1C (stereo not drawn) | inactive
CCOc1ccccc1N1CCN(C/C=C/c2ccc(N(C)C)cc2)CC1 | inactive
C[n+]1ccc(/C=C/c2ccccc2O)c2ccccc21 | inactive
CN(C)c1ccc(C=Cc2cnccn2)cc1 | inactive
CCOCCCn1c(=O)c2ccccc2n2c(=S)[nH]nc12 | inactive
COc1cc(/C=C(/NC(=O)c2ccccc2)C(=O)Nc2ccc(O)cc2)c([N+](=O)[O-])cc1OC | inactive

SMILES | outcome
COc1ccc(CN2CCN(Cc3ccc(C(F)(F)F)cc3)CC2)cc1 | inactive
O=C(NCc1ccccc1)/C(=C\c1ccc(O)cc1)NC(=O)c1ccco1 | inactive
CC(C)C1=Nc2cccc3cccc(c23)N1 | inactive
COc1ccc(OC(=O)COc2cccc(C)c2)cc1 | inactive
ON=C1c2ccccc2-c2ccc(O)cc21 | inactive
CN(C)c1ccc2cc(S(=O)(=O)O)cc(O)c2c1 | inactive
O=C(O)c1ccc2c(c1)C(=O)/C(=C\c1ccco1)C2=O | inactive
Clc1nc(NCc2cccnc2)nc(N2CCOCC2)n1 | inactive
COc1cc(N)ccc1NC(=O)c1cccs1 | inactive
COc1ccc(NC2CCCN(C(=O)c3ccc(C)nc3)C2)cc1 (stereo not drawn) | inactive
COc1cc(/C=C/C(=O)OCC(=O)NCCC2=CCCCC2)ccc1O | inactive
COc1ccc(OC)c(CN2CCSCC2)c1 | inactive
CCOc1cc(N2CCOCC2)c(OCC)cc1NC(=O)c1ccc(C)s1 | inactive
CCOC(=O)SC1=N/C(=C\c2ccc(N(C)C)cc2)C(=O)S1 | inactive
Cc1ccc(/C=[N+](\[O-])c2ccc(N(C)C)cc2)c2nsnc12 | inactive
CN(C)c1cc2c3ccccc3n(C)c2cc1N | inactive
COc1ccc(NC2=NCCC2)cc1 | inactive
COc1cc(/C=C/C(=O)OCC(=O)N2CCC(Cc3ccccc3)CC2)ccc1O | inactive
Cc1ccc2oc(=O)c(/C=C(\O)c3ccccc3)nc2c1 | inactive
C/C(=N\NC(=O)CSCc1ccccc1Cl)c1cc(O)ccc1O | inactive
COc1ccc(C(=O)Nc2ccc(N3CCCCCC3)cc2)cc1S(=O)(=O)N1CCOCC1 | inactive
CCOc1ccc(Nc2n[nH]c(=S)s2)cc1 | inactive
COc1cc(/C=N\NC(=O)CNC(=O)C(c2ccccc2)c2ccccc2)ccc1O | inactive
CSc1ncnc2c1ncn2CCCNc1ccc(C)c(C)c1 | inactive

SMILES | outcome
CCOC(=O)c1sc(/N=C/c2c(O)ccc3ccccc23)cc1C | inactive
Nc1ccc(Nc2nc(-c3cc4ccccc4oc3=O)cs2)cc1 | inactive
Nc1ccc2c(c1Br)Cc1ccccc1-2 | inactive
COc1cc(CN2CCN(Cc3ccc(C(F)(F)F)cc3)CC2)cc(OC)c1OC | inactive
Nc1c(Cl)cc(NC(=O)c2ccccc2C(=O)O)cc1Br | inactive
COc1ccc2c(c1OC)C(=O)OC2CC(=O)c1ccc(O)c(O)c1 (stereo not drawn) | inactive
O=C(/C=C/c1ccc(O)c(O)c1)NC(=O)c1ccccc1O | inactive
COc1ccc(/C=N/NC(=O)c2ccc(CSc3nc(C)cc(C)n3)cc2)cc1O | inactive
O=C(COc1cccc2cccnc12)N/N=C/c1ccc(O)cc1 | inactive
O=C(Nc1ccccc1)c1cccc(-c2nnc(-c3ccccc3)o2)c1 | inactive
COc1ccc(NC(=O)c2cccc(-c3ccc(O)cc3)c2)cn1 | inactive
O=C(CN1CCCCCC1)NCC1CCCO1 (stereo not drawn) | inactive
C#CCOCCOCCOCCNc1nc(N2CCN(C(=O)C([C@@H](C)O)n3cc([C@@H](N)CCCCN)nn3)CC2)nc(N2CCN(C(=O)[C@H](CO)n3cc([C@@H](N)C(C)C)nn3)CC2)n1 (stereo partly drawn) | inactive
OCCN(C=NC1=NN(c2cccc(C(F)(F)F)c2)CC1)CCO | inactive
O=C(N/N=C/c1ccc(O)c(O)c1)c1ccc(-n2cnnn2)cc1 | inactive
Cc1cc(-c2n[nH]c(=S)n2/N=C/c2sccc2C)n[nH]1 | inactive
COc1ccc(NCCC#N)cc1 | inactive
COc1ccc(NC2CCCN(C(=O)c3cccc(N(C)C)c3)C2)cc1 (stereo not drawn) | inactive
CCOc1cc(N2CCOCC2)c(OCC)cc1NCC(=O)N1CCN(Cc2ccccc2)CC1 | inactive
Cc1[nH]n(-c2ccccc2)c(=O)c1/C=N/N(C)c1ccccc1 | inactive
Nc1ccc(N2CCN(c3cccc(Cl)c3)CC2)cc1 | inactive
Brc1cccc(OCCN2CCOCC2)c1 | inactive
CCS(=O)(=O)NC(C)C(c1cccs1)N1CCN(c2ccc(OC)cc2)CC1 (stereo not drawn) | inactive
O=C1CCCCCN1Sc1ccccc1 | inactive

SMILES | outcome
C=C1c2cccc(O)c2C(O)=C2C(=O)[C@]3(O)C(O)=C(C(N)=O)C(=O)[C@@H](N(C)C)[C@@H]3[C@@H](O)[C@H]12 | inactive
CCOc1cc(-c2cc(-c3ccc(N)cc3)nc(N)c2C#N)ccc1O | inactive
CCOc1cc(-c2cc(-c3ccccc3)nc(N)c2C#N)ccc1O | inactive
CCOc1cc(/C=N/NC(=O)c2ccccc2-n2cccc2)ccc1O | inactive
Nc1ccc2nc(-c3cccnc3)[nH]c2c1 | inactive
Nc1ccc2nc(-c3ccc(Cl)cc3)[nH]c2c1 | inactive
COc1cc(CNC2CCCCC2OC)cc(OC)c1 (stereo not drawn) | inactive
COc1ccc2c3c(cccc13)N(C)N=C2C | inactive
Cc1cccc(N2CCC(N=CN(C)C)=N2)c1 | inactive
CCOC(=O)N/N=C/c1ccc(N(CC)CC)cc1O | inactive
O=C(CCC(=O)Nc1ccc(F)cc1)N/N=C/c1ccc(O)cc1 | inactive
Cc1cc(N2CCCC2)ccc1NC(=O)CN1C(=O)NC2(CCCCC2)C1=O | inactive
COc1ccc(CN(C)CCc2ccccn2)cc1OC | inactive
COc1cc(CN(C)CCc2ccccn2)cc(OC)c1OC | inactive
COc1cc(/C(C)=N/N2CCN(Cc3ccc(C)cc3)CC2)ccc1O | inactive
O=C(CN1CCN(S(=O)(=O)c2ccccc2F)CC1)N1CCc2ccccc2C1 | inactive
O=c1c2sc3ccccc3c2[nH]c(=S)n1CCN1CCOCC1 | inactive
O=C(O)CCCn1c(=S)[nH]c2c(sc3ccc([N+](=O)[O-])cc32)c1=O | inactive
COc1cc(/C=N/NC(=O)c2cnccn2)ccc1O | inactive
CC1CN(CCCCN2C(=O)c3ccccc3C2=O)CC(C)O1 (stereo not drawn) | inactive
CCCCN(CC)CCNC(=O)CCC(=O)Nc1ccc2nc(N3CCN(C)CC3)cc(C)c2c1 | inactive
CCCCN(CCCC)CCNC(=O)CSCc1ccc(C)cc1 | inactive
CC1(C)Nc2cccc3cccc(c23)N1 | inactive
COc1ccc(Br)cc1CN1CCC(N2CCCC2)CC1 | inactive

SMILES | outcome
CCOc1ccc(NCc2cccn2-c2nnc(N3CCC(C(=O)NCCCN4CCCCC4)CC3)s2)cc1 | inactive
CC(/C=C/c1ccc(O)cc1)=N/O | inactive
COc1ccc(NC2CCCN(C(=O)CSc3ccccc3)C2)cc1OC (stereo not drawn) | inactive
Cc1ccc(/C=C2/C(=O)c3ccc(C(=O)O)cc3C2=O)o1 | inactive
CC1(C)OC(=O)C(=Cc2ccc(-c3ccc(S(N)(=O)=O)cc3)o2)C(=O)O1 | inactive
Cc1ccc(/C=C2/C(=O)ON=C2c2ccccc2)o1 | inactive
O=S(=O)(O)c1cc(O)c2cc(Nc3ccccc3)ccc2c1 | inactive
Nc1ccccc1Nc1cccc(C(F)(F)F)c1 | inactive
CCOC(=O)c1[nH]c2ccc(C)cc2c1N | inactive
COc1cc(/C=C/C(=O)OCc2cn3cc(Cl)ccc3n2)ccc1O | inactive
Cc1oc(-c2ccccc2)cc1C(=O)Nc1ccc(N(C)C)cc1 | inactive
CC(=O)Nc1ccc(Nc2ccccc2)cc1 | inactive
O=C(Nc1ccc(Nc2ccccc2)cc1)C1CC1 | inactive
O=C(O)c1ccccc1C(=O)Nc1ccc(Nc2ccccc2)cc1 | inactive
CCN1CCN(c2ccc(N=Cc3ccc(O)cc3O)cc2)CC1 | inactive
Cc1ccc(C)c(OCCCCN2CCCCC2)c1 | inactive
CCOc1cc(/C=C/c2cccc[n+]2C)ccc1O | inactive
c1csc(CNc2ccc3c(c2)OCCO3)c1 | inactive
Cc1ccc(S(=O)(=O)Oc2ccc(/C=C3\C(=N)N4N=C(S(C)(=O)=O)SC4=NC3=O)cc2)cc1 | inactive
CCN(CC(=O)NCc1ccc(F)cc1)C(=O)CN1CCN(c2ccc(OC)cc2)CC1 | inactive
O=C(CNCC1CCCO1)Nc1ccc(N2CCCCCC2)cc1 (stereo not drawn) | inactive
Cc1ccccc1N1C(S)=C(C#N)C(=O)NC1c1cccs1 (stereo not drawn) | inactive
